According to PubChem BioAssay (NCI):
This is part of a sample that, as a whole, favours compounds with a hit. Of some 83,000 tested, about 20% had one in any assay.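 Each cell line was grown in a 96-well plate and treated with one concentration of compound for 48 hours. Values below 10 were considered active.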 A number with no mark means an inactive call. The source made the active and inactive calls.

Key:
Test in all cases: NCI-60 one-dose screen, 48 h (100 = growth as untreated, 0 = no growth, -100 = all killed)
Conditions in all cases: 10 µM unless noted
SK-MEL-2 melanoma = system: SK-MEL-2 melanoma
EKVX NSCLC = system: EKVX NSCLC
SN12C renal = system: SN12C renal
UO-31 renal = system: UO-31 renal
TK-10 renal = system: TK-10 renal
ACHN renal = system: ACHN renal
A498 renal = system: A498 renal
CCRF-CEM leukemia = system: CCRF-CEM leukemia
MOLT-4 leukemia = system: MOLT-4 leukemia

SMILES | growth (SK-MEL-2 melanoma) | growth (EKVX NSCLC) | growth (SN12C renal) | growth (UO-31 renal) | growth (TK-10 renal) | growth (ACHN renal) | growth (A498 renal) | growth (CCRF-CEM leukemia) | growth (MOLT-4 leukemia)
CC(=O)c1cc2c(N)c(C(=O)Nc3cccc(Cl)c3)sc2nc1C | 39% | 76.5% | 92.6% | 78.7% | 90.4% | 93% | 37.4% | 92.8% | 73.4%
CCOC(=O)c1cnc2c(OC)ccc(OC)c2c1Cl | 127% | 115% | 110% | 88.3% | 106% | 100% | 91.8% | 5.54% (active) | 113%
COC(=O)c1oc2c(C(C)=O)c(OCCCN(C)C)ccc2c1C | 106% | 187% | 109% | 75.3% | 90.8% | 107% | 125% | -13.6% (active) | 85.8%
CCOc1ccc(NC(=O)Nc2cc(C(C)C)ccc2C)cc1 | 68.6% | 96.1% | 57.3% | 15.2% | 55% | 20.6% | 87.2% | 44.4% | 72.2%
O=C(c1ccccc1)[C@H]1[C@@H]2CCCN2[C@]2(C(=O)Nc3ccc(F)cc32)[C@]12C(=O)Nc1ccccc12 | 83.1% | 70.8% | 92% | 85.4% | 113% | 88.6% | 89.7% | 76.8% | 59.5%
CC(C)Cn1cnc2c3ccccc3nc(NCn3nc(-c4cc(Cl)cc(Cl)c4Cl)oc3=S)c21 | 90.8% | 89.1% | 98.5% | 64.8% | 108% | 97.6% | 89.5% | 6.87% (active) | 20.4%
C=C1C(=O)O[C@H]2[C@H]1CC/C(COC(=O)c1ccc(Br)cc1)=C\CC[C@@]1(C)O[C@@H]21 | -24.5% (active) | -41.3% (active) | -22% (active) | -89.8% (active) | 8.28% (active) | -93.4% (active) | 100% | -17.5% (active) | -27.2% (active)
COc1ccccc1S(=O)(=O)Nc1ccc2c3c(cc(-c4cnn(C)c4)nc13)C(=O)N2C | 46.9% | 40.2% | 52.2% | 23.7% | 13% | 37.5% | 26.8% | 55.5% | 44.7%
S=c1n(CNc2ccc(Cl)nn2)nc(-c2cc(Cl)cc(Cl)c2Cl)n1/N=C/c1ccc(Cl)cc1 | 84.1% | 91.3% | 103% | 80.8% | 113% | 107% | 121% | -32.8% (active) | 60.5%
C=C1C(=O)O[C@H]2[C@H]1CC/C(COC(=O)c1ccc3ccccc3c1)=C\CC[C@@]1(C)O[C@@H]21 | -70.4% (active) | -75.5% (active) | -54% (active) | -98.9% (active) | -95.9% (active) | -100% (active) | 64.1% | -22.9% (active) | -14.1% (active)
C=C(C)[C@@H]1C/C=C(\COC(=O)[C@H](OC(C)=O)C(NC(=O)c2ccccc2)c2ccccc2)CC[C@H]2O[C@]2(C)CC/C=C(\C)CC1 (stereo partly specified) | 76.2% [5 µM] | 64.5% [5 µM] | 82.1% [5 µM] | 51.9% [5 µM] | 85.8% [5 µM] | 86.8% [5 µM] | 84.9% [5 µM] | -89.5% [5 µM] (active) | 17.6% [5 µM]
CC(C)(C)OC(=O)N1CC(Cn2cc(C(F)(F)F)c3c(Cl)ncnc32)C1 | -77.4% (active) | 50.3% | -25.4% (active) | -95.1% (active) | 115% | 73.5% | 34.2% | -26.6% (active) | -37.5% (active)
O=C(Nc1ccccc1F)Nc1ccccc1Cl | 109% | 73.2% | 104% | 98.2% | 125% | 90.8% | 85.8% | 86.9% | 69.3%
O=C(N/N=C/c1ccccc1O)c1ccccc1O | 61.1% | 37.5% | 41% | 3.31% (active) | 42.4% | 16.7% | 99.6% | 12.7% | 19.3%
CN(C)c1ccc(/C=N/N=C(N)N)cc1 | 78.6% | 89.3% | 82.3% | 72.5% | 106% | 98.5% | 17.7% | 104% | 83.2%
COc1cc(/C=C/C(=O)N2CCC=CC2=O)cc(OC)c1OC | 74.9% | 57.1% | 45.1% | 57.7% | 38.7% | -7.71% (active) | 98.7% | 15% | 42.1%
CN1CCN(Cn2nc(-c3cc(F)c(Cl)cc3Cl)n(/N=C/c3ccc(N(C)C)cc3)c2=S)CC1 | 90.2% | 87.1% | 102% | 55.5% | 90.2% | 92.7% | 78.8% | 83.5% | 99.1%
Nc1nc2ccc(CNc3ccc(C(=O)NC(CC(=O)O)C(=O)O)cc3)cc2c(=O)[nH]1 (stereo unspecified) | 51.9% | 63.6% | 41.3% | 16.9% | 82% | 33.1% | 93.1% | 23.2% | 30.4%
COC(=O)CCCNS(=O)(=O)c1cc(C(=O)Nc2ccc(NC(=O)c3cc(S(=O)(=O)NCCCC(=O)OC)c(O)c(O)c3O)cc2)c(O)c(O)c1O | 98.6% | 84.3% | 85.3% | 82.9% | 94.9% | 109% | 104% | 58.6% | 87.6%
COc1cc(-c2nc3ccccc3s2)ccc1OCc1nc2n(n1)S(=O)(=O)c1ccccc1N2c1ccccc1 | 98.5% | 95.4% | 108% | 82.4% | 121% | 107% | 100% | 112% | 80.5%
O=C(Nc1ccccc1Cl)c1c[nH]c(=O)c(-c2ccc(N3CCCOC4(CC4)C3)cc2)c1 | 70.1% | 37.6% | 74.9% | 65.7% | 52.4% | 72.2% | 47.9% | 48.3% | 48.1%
COc1cc2nc(C(=O)N3CCCCC3)cc(Nc3ccccc3)c2cc1OC | 99.5% | 97.3% | 98.9% | 82.4% | 98.6% | 96.4% | 91% | 101% | 97.3%
O=C1c2ccccc2C(=O)c2c(NCCN=Cc3c(O)ccc4ccccc34)cccc21 | 107% | 73.3% | 85.2% | 49.9% | 94.2% | 65.3% | 80.7% | -46.1% (active) | 76.9%
Cn1c2ccccc2c2ssc(=S)c21 | 92.8% | 39.5% | 116% | 84% | 111% | 114% | 86.1% | 116% | 75.5%
COc1ccc(-c2c(C#N)cnc(N)c2-c2nc3cc(C)c(C)cc3[nH]2)cc1 | 41.4% | 63% | 80.7% | 83.9% | 48.6% | 53.2% | 82.9% | 90.5% | 104%
CC(C)(C)NCC(O)COc1c(Br)c(Br)c(Br)c2c1OC(C)(C)C2 (stereo unspecified) | -71.9% (active) | 50.1% | 33.2% | -81.8% (active) | -77.8% (active) | -60.1% (active) | -6.49% (active) | -62.5% (active) | -56.1% (active)
COc1ccc(OC)c(NCC(=O)n2nc(/C=C\c3ccc(O)c(OC)c3)cc2/C=C\c2ccc(O)c(OC)c2)c1 | 0.648% (active) | 28.7% | 21.5% | 5.1% (active) | 16.4% | 18.6% | 34.1% | 5.46% (active) | 7.73% (active)
CC(C(=O)O)N1C(N)=NNC1c1ccccc1O (stereo unspecified) | 99.7% | 50.6% | 93.4% | 66.3% | 148% | 87.3% | 98.8% | 82.7% | 68.1%
Cc1[nH]n(C(=O)c2ccncc2)c(=O)c1N=Nc1ccc(S(=O)(=O)Nc2ccncn2)cc1 | 116% | 94.4% | 97% | 85.1% | 101% | 104% | 111% | -33.9% (active) | 102%
